Among all 48,000 compounds or so, about 13,000 (27%) showed an effect of 50% or more. Some of the results follow.
Test system: Wolbachia pipientis
Assay: Anti-Wolbachia Cell-Based Screen
Format: functional
Design: scale not given: in the data most compounds retested in dose-response had high values
Conditions: 5 µM

SMILES	Percent Effect [%]
Cc1nnc(N2C[C@H](OCC3CCCC3)[C@H]3OCCC[C@H]32)s1.O=C(O)C(F)(F)F	-7.444
Cc1cnn(CCNCc2ccccc2C#N)c1	-11.13
O=c1c(-c2ccnc(N3CCC[C@H]3CO)n2)cnc2sccn12	102.3
CSC1(CNC(=O)N(C)Cc2sccc2C)CCOCC1	7.6
CNC(=O)[C@H]1C[C@@H]2CN(S(=O)(=O)c3ccc(OC)cc3)C[C@@H]2N1C.O=C(O)C(F)(F)F	-8.898
Cc1cc(C)cc(N(CCC#N)C(=O)CN2CCCC2c2cccs2)c1 (stereo not drawn)	-27.93
Cc1cccc(-c2c[nH]c(C3CCCN3C(=O)C3CCOCC3)n2)c1 (stereo not drawn)	16.55
CC(C)c1nnc(N2C[C@@H]3CC[C@H](C2)N(CC2CCC2)C3)s1	78.31
CC(=O)N1CCc2cc(C(=O)O)c(-c3ccsc3)nc2CC1.O=C(O)C(F)(F)F	-2.009
Cc1cccnc1CN1CCN(C(=O)c2cc(Cl)c[nH]c2=O)CC1	-31.74
CCc1cc(C(=O)N2CCCC2c2nc(O)cc(CC)n2)on1 (stereo not drawn)	115.5
CS(=O)(=O)CCC(=O)Nc1ccsc1	-22.38
O=C(CN1CCC(c2cccc(F)c2)C1)NCc1ccco1 (stereo not drawn)	-26.03
CC1CCCCN1CCN(C)C(=O)c1cc(CN2CCC(O)CC2)on1 (stereo not drawn)	0.4872
CC(C)NC(=O)C1CN(C(=O)N(C)C)CC12CCOCC2 (stereo not drawn)	94.32
Cc1cccc(Nc2nccnc2C2CCCN2CC(N)=O)n1 (stereo not drawn)	127.5
Nc1nc2c(c(NCc3nc(-c4ccncc4)n[nH]3)n1)CCCC2	-1.758

SMILES	Percent Effect [%]
CC(C)Nc1cc(N2CCC(n3cc(C4CC4)nn3)CC2)ncn1	77.15
CC(C)Cc1cc(C(=O)NC(C)(C)CN2CCCCCC2)on1	2.202
Cn1c(=O)c2c(n3ncnc13)NC(=O)CC2c1cccc(F)c1 (stereo not drawn)	120.7
CCCc1nc(C)cc(N2CCC3(CCC(=O)N(CCOC)C3)CC2)n1	0.7545
CCc1nnsc1C(=O)N1CCCN(Cc2ccccc2)CC1	-10.59
Cc1cc(CNCC2CCCN(C(=O)OC(C)(C)C)C2)no1 (stereo not drawn)	-1.865
CC(=O)N1CCO[C@@H]2CN(Cc3ccccc3Cl)C[C@@H]2C1.O=C(O)C(F)(F)F	111.8
CC(=O)Nc1nc(C(=O)NCCOc2ccc(C)cc2)cs1	-6.104
O=C(CCNc1ncccn1)NCCOc1ccc2c(c1)CCC2	1.956
COCCn1cnc(-c2cc(C(=O)NC(C)C)c3ccccn23)c1	-8.086
CC(=O)N(C)CC(=O)NCC1(c2c(F)cccc2F)CCCC1	20.23
N#CCCN(CC1CCCO1)C(=O)c1ccsc1 (stereo not drawn)	115.2
CCN1CC(C(=O)NCc2ccccc2-n2cccn2)CC1=O (stereo not drawn)	3.983
Nc1nc(Cn2ccnc2-c2cc(CN3CCCC3)cs2)cs1	4.037
COc1ccc(-c2nc3c([nH]2)CCCNC3=O)cc1OC	96.66
CCn1nnc2c1C(COCC(=O)N(C)C)CN(Cc1ccoc1)C2 (stereo not drawn)	95.43
